# Data from ChEMBL document CHEMBL5724796, “Tm Shift (DSF) assay results for EUbOPEN Chemogenomics Library” (2024).
# Where “and” joins values, the source holds several entries; their conditions need not be identical. Equal entries are not always repeated.
# Assays:
# Settings in all cases: Compound concentration 20.0 uM
# [1] = target: Tyrosine-protein kinase ABL1 (Homo sapiens) (UniProt P00519)
# [2] = target: Bromodomain-containing protein 4 (Homo sapiens) (UniProt O60885)
# [3] = target: Cyclin-dependent kinase 2 (Homo sapiens) (UniProt P24941)
# [4] = target: Casein kinase I isoform delta (Homo sapiens) (UniProt P48730)
# [5] = target: Glycogen synthase kinase-3 beta (Homo sapiens) (UniProt P49841)
# [6] = target: Mitogen-activated protein kinase 1 (Homo sapiens) (UniProt P28482)
# [7] = target: T1, Aurora kinase A (Homo sapiens) (UniProt O14965)
# T1 sequence (whole entry): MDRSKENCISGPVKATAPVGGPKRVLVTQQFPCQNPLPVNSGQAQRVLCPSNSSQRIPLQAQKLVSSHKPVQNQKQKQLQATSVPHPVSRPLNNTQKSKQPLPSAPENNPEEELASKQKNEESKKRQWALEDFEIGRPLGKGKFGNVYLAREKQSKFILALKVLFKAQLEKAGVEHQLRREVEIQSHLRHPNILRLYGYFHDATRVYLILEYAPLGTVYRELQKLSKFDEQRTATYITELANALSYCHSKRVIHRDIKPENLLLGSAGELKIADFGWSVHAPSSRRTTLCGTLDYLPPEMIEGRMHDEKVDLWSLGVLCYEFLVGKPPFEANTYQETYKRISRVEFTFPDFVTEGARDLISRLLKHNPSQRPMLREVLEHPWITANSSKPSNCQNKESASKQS
# [8] = target: T2, Transcription intermediary factor 1-alpha (Homo sapiens) (UniProt O15164)
# T2 sequence (whole entry): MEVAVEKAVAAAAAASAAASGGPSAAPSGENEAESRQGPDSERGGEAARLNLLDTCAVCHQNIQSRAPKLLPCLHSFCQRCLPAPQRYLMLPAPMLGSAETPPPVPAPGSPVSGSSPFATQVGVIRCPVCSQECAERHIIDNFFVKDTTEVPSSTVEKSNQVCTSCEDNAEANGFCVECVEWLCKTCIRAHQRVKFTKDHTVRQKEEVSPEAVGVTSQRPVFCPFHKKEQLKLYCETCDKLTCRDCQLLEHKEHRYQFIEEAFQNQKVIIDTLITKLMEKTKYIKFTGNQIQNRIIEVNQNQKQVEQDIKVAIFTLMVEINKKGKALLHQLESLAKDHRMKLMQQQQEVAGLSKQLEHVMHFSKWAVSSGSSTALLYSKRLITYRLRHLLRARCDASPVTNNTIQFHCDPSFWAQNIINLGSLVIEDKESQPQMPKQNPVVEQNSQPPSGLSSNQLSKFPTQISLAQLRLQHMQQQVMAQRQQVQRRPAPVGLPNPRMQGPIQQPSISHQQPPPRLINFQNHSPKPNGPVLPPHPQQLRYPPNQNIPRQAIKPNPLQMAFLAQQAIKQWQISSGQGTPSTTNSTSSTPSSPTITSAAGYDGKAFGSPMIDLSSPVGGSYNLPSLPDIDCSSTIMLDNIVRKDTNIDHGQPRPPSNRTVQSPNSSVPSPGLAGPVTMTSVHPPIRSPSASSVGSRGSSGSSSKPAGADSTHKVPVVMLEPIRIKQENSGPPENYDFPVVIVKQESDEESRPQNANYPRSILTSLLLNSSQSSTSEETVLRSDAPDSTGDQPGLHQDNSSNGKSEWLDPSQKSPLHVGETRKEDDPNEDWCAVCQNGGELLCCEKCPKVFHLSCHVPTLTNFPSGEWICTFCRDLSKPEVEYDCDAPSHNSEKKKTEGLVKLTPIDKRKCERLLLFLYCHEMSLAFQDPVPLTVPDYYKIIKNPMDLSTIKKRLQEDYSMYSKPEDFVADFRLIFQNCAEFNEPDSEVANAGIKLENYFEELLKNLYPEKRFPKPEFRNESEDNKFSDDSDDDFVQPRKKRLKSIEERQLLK
# Casein kinase I isoform delta (Homo sapiens), sequence (P48730 whole entry, looked up, canonical isoform): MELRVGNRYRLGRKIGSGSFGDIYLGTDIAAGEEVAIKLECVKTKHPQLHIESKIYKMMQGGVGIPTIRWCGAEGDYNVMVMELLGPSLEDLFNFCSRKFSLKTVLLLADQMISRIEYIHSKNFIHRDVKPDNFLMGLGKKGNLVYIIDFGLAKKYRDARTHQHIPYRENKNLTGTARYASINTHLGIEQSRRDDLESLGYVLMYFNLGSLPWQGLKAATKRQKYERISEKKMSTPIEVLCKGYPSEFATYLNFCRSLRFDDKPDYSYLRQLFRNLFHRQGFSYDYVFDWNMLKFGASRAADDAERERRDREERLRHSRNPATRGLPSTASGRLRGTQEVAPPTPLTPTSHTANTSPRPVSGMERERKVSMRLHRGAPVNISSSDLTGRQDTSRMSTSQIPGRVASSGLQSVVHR
# Tyrosine-protein kinase ABL1 (Homo sapiens), sequence (P00519 whole entry): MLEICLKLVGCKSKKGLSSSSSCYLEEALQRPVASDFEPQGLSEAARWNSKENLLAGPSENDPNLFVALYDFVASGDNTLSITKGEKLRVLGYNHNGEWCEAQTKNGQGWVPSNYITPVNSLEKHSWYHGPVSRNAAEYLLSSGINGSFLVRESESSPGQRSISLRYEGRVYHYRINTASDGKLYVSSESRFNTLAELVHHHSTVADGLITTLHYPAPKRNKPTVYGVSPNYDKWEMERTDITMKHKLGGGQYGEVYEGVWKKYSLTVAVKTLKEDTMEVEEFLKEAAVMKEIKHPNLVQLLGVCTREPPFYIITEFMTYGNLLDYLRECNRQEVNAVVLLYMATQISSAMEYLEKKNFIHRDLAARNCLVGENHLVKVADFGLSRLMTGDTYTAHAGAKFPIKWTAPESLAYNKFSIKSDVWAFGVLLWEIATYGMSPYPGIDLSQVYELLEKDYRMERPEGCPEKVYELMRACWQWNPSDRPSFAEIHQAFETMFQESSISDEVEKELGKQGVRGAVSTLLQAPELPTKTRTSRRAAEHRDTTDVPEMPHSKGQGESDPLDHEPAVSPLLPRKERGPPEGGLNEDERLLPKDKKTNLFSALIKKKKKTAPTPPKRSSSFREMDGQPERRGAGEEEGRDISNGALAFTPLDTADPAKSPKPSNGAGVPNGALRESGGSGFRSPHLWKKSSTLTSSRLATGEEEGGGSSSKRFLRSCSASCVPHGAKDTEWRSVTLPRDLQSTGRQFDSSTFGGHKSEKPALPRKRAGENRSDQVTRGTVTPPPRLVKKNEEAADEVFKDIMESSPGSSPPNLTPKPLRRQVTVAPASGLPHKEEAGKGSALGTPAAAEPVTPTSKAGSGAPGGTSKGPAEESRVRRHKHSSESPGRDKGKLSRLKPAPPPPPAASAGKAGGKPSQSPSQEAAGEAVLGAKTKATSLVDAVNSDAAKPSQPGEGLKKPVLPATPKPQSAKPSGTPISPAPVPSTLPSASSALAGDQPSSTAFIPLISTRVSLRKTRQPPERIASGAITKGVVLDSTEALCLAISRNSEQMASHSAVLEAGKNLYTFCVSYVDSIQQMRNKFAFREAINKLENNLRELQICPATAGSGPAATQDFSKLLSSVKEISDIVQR
# Mitogen-activated protein kinase 1 (Homo sapiens), sequence (P28482 whole entry): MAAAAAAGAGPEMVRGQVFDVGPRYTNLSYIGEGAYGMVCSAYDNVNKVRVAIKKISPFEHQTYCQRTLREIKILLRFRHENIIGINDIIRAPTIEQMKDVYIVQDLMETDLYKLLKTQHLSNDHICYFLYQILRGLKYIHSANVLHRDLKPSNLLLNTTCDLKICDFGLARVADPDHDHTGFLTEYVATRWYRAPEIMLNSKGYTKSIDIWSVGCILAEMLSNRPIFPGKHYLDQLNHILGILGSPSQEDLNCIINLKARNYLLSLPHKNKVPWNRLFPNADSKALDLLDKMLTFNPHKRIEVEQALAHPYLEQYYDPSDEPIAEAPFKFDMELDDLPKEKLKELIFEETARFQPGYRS
# Glycogen synthase kinase-3 beta (Homo sapiens), sequence (P49841 whole entry, looked up): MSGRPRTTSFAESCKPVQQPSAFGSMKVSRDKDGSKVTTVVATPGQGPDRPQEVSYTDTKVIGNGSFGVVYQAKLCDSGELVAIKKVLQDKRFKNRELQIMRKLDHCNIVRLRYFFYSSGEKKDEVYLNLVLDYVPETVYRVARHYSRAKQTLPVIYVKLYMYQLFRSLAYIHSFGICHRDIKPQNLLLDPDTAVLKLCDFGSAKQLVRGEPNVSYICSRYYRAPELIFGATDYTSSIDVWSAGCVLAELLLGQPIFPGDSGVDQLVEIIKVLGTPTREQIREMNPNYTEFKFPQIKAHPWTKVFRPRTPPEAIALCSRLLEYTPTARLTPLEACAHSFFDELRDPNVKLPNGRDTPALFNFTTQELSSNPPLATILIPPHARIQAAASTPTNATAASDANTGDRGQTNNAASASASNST
Compound,ΔTm [1],ΔTm [2],ΔTm [3],ΔTm [4],ΔTm [5],ΔTm [6],ΔTm [7],ΔTm [8]
N[C@@H](CCCCNC(=O)OCc1ccc([N+](=O)[O-])cc1)C(=O)N1CCCC1,0.09 °C,-2.69 °C,0.15 °C,-0.16 °C,-0.58 °C,0.13 °C,-1.1 °C,-0.07 °C
Cc1nc(N)c2nnn(C[C@H]3CN(Cc4nccs4)CCO3)c2n1,0.44 °C,-3.68 °C,-0.07 °C,-0.32 °C,-0.34 °C,0.04 °C,-1.7 °C,1.36 °C
Cn1ncnc1[C@H]1C2=c3c(cc(F)cc3=N[C@@H]1c1ccc(F)cc1)C(=O)NN2,0.89 °C,0.71 °C,0.22 °C,-0.5 °C,0.19 °C,0.14 °C,-1.59 °C,0.57 °C
CCOc1ccc(Cc2cc([C@@H]3O[C@H](CO)[C@@H](O)[C@H](O)[C@H]3O)ccc2Cl)cc1,0.64 °C,-1.76 °C,-0.13 °C,-0.16 °C,-0.82 °C,0.08 °C,-2.13 °C,-0.07 °C
O=c1[nH][nH]c(=O)c2cc(OCC3CCCCC3)ccc12,2.06 °C,-1.15 °C,1.01 °C,-0.01 °C,2.16 °C,0.61 °C,-0.19 °C,1.88 °C
O=C(c1cccc(-c2ccc(-c3cn(C(=O)N4CCCCC4c4ccccc4)nn3)cc2)c1)N1CCCCC1 (stereo not drawn),1.85 °C,11.3 °C,0.3 °C,0.93 °C,-2.22 °C,1.43 °C,4.6 °C,-0.32 °C
COC(=O)[C@H]1[C@H]2C[C@@H]3c4[nH]c5cc(OC)ccc5c4CCN3C[C@H]2C[C@@H](OC(=O)c2cc(OC)c(OC)c(OC)c2)[C@@H]1OC,0.21 °C,-0.12 °C,0.11 °C,-0.26 °C,-0.54 °C,0.12 °C,-0.63 °C,-0.4 °C
CS(=O)(=O)N1CCN(C(=O)c2cnc3ccc(Cl)cc3c2-c2ccc(C3(C#N)CC3)cc2)CC1,0.55 °C,-2.94 °C,0.81 °C,0.96 °C,4.93 °C,0.97 °C,-2.24 °C,-1.2 °C
O=C(C1CC1)N1CC[C@@H](Cc2n[nH]c(=O)n2-c2ccc(-c3ccc4occc4c3)cc2)C1,0.72 °C and 0.71 °C,-1.91 °C and -3.51 °C,-0.31 °C and -0.16 °C,0.35 °C and -0.18 °C,-0.54 °C and 0.29 °C,0.34 °C and 0.05 °C,-4.5 °C and -1.89 °C,-1.14 °C and -0.89 °C
COc1ccc2c(c1)OC(C)(C)C(c1ccccc1)C2c1ccc(OCCN2CCCC2)cc1 (stereo not drawn),-0.02 °C,-3.83 °C,-2.04 °C,-0.1 °C,0 °C,-2.68 °C,0.51 °C,-3.44 °C
CCCc1nc(C)c2c(C)nc3ccc(OC)nc3n12,1.04 °C,-3.02 °C,-0.07 °C,2.7 °C,1.39 °C,0.58 °C,-1.87 °C,0.69 °C
CC(C)[C@@H]1C(=O)N(S(C)(=O)=O)[C@@H]2CCN(C(=O)/C=C/CN3CCCCC3)[C@H]21,0.18 °C,-2.34 °C,0.22 °C,0.11 °C,-1.7 °C,0.03 °C,-0.54 °C,-1.12 °C
CC(C)(C)NS(=O)(=O)c1cccc2c(NC(=O)[C@H](Cc3ccccc3)NC(=O)C3CCCCC3)cccc12,0.13 °C,1.07 °C,0.3 °C,-1.46 °C,-0.2 °C,-10.5 °C,-2.29 °C,2.01 °C
CC(C)(C)c1ccc(S(=O)(=O)NCc2ccc(C(=O)Nc3cccnc3)cc2)cc1,0.45 °C,-2.48 °C,-0.13 °C,-0.13 °C,-1.45 °C,0.7 °C,-2.1 °C,0.99 °C
Cn1cc(C(=O)Nc2ccc([C@@H]3C[C@H]3NCC3CC3)cc2)cn1,0.52 °C,-3.07 °C,0.01 °C,-0.16 °C,-0.77 °C,0.06 °C,-2.24 °C,0.47 °C
Cc1nc(-c2cnn(C)c2-c2ccc(C(F)(F)F)cn2)c2c(N3CCC3)ncnn12,0.74 °C,-3.11 °C,0.08 °C,-0.17 °C,-0.34 °C,0.1 °C,-2.46 °C,0.34 °C
Cc1cc(C)nc(SCC(=O)Nc2ncc(Cc3cccc(OCc4cn(Cc5ccccc5)nn4)c3)s2)n1,-4.58 °C,-6.78 °C,-3.98 °C,-2.38 °C,-0.77 °C,0.65 °C,-2.36 °C,3.08 °C
CNCCC(Oc1ccccc1OC)c1ccccc1 (stereo not drawn),0.01 °C,-1.45 °C,-0.03 °C,-0.42 °C,-0.93 °C,0.05 °C,-1.7 °C,0.03 °C
CN(C)CCCN(CC[C@H](N)C(=O)O)C[C@H]1O[C@@H](n2cnc3c(N)ncnc32)[C@H](O)[C@@H]1O,0.32 °C,-2.2 °C,-0.1 °C,0.02 °C,-1.16 °C,0.04 °C,-0.74 °C,-1.49 °C
CCCCCCNC(=O)n1cc(Cl)c(=O)n(C(=O)OCC(C)C)c1=O,0.44 °C,-0.35 °C,0.16 °C,-0.34 °C,-0.76 °C,-0.05 °C,-0.58 °C,0.93 °C
CC(C)N(C[C@H]1O[C@@H](n2cnc3c(N)ncnc32)[C@H](O)[C@@H]1O)[C@H]1C[C@@H](CCc2nc3cc(C(C)(C)C)ccc3[nH]2)C1,0.52 °C,-1.59 °C,0.63 °C,0.57 °C,-0.47 °C,-0.02 °C,0.32 °C,-0.97 °C
